Bioassay records (PubChem BioAssay)
Rows were chosen to be rich in hits. Some 3.2% of all compounds tested hit in one or more screens of this group.
TcdB GH inh – TcdB glycohydrolase inhibitors, primary screen, biochemical, single point, plate reader. inhibition, % at 9.99 µM. TcdB glycohydrolase enzymatic assay. 0.24% of 350,000 active. Toxin B (Clostridioides difficile), P18177; in the data active means inhibition above about 10%
PrPC TRFRET – inhibitors of human cell surface prion protein PrPC, primary screen, cell-based, TR-FRET. 0.43% of 370,000 active. inhibition, % at 13.8 µM. TR-FRET read-out. Major prion protein (Homo sapiens), P04156; in the data active means inhibition above about 24%; further: 0% = median of the test wells and 100% = reference compound wells
FBA Mtb inh – Mtb FBA enzyme inhibitors, primary screen, biochemical, fluorescence, strain H37Rv; Fructose-bisphosphate aldolase (Mycobacterium tuberculosis (strain ATCC 25618 / H37Rv)), …; purified M. tuberculosis FBA, fluorescence read-out; inhibition, % at 1 µM; 2.3% of 360,000 active; AID 588726, 2011; in the data active means inhibition above about 27%;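 further: 0% = vehicle and 100% = reference inhibitor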
Target sequence (P9WQA3 whole entry, looked up): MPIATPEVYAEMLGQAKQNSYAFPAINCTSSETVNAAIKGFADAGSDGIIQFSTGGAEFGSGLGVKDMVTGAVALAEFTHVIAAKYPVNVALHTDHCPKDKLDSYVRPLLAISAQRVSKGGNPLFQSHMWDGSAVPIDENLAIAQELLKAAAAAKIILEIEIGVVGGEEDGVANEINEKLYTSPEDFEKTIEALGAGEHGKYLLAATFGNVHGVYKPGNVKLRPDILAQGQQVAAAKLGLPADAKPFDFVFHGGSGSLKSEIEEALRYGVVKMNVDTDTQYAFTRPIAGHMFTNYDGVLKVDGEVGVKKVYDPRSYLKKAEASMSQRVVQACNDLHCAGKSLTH
Y pestis TopoI – Yersinia pestis topoisomerase I inhibitors, primary screen, biochemical, cleavage product accumulation, plate reader, single point. activity, % at 10 µM. Y. pestis Topo-I cleavage product accumulation. DNA topoisomerase I (Yersinia pestis CO92). 0.064% of 360,000 active. AID 504884, 2011; in the data active means activity above about 50%, passing the limit was not always enough
GDH-TPI counter – GDH-TPI coupling enzyme inhibitors, primary screen, artefact control for M. tuberculosis FBA inhibitor project, biochemical, absorbance, full deck; GDH-TPI coupled enzyme counterscreen, NADH absorbance; inhibition, % at 4.8 µM; 1.2% of 360,000 active; AID 588335, 2011; in the data active means inhibition above about 30%;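 further: 0% = DMSO wells and 100% = wells lacking the enzyme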
* marks the source's active call; other numbers are inactive results; · = not tested or not shown; + = active, no number; ! = not active in a repeat.

SMILES	TcdB GH inh	PrPC TRFRET	FBA Mtb inh	Y pestis TopoI	GDH-TPI counter
CCn1c2ccccc2c2cc(/C=N/NC(=O)c3ccccc3C)ccc21	1	-5	5	7	35*
COc1ccc(-c2cc(C(F)(F)F)c(C#N)c(=O)[nH]2)cc1	2	1	+	-5	25
c1cc(-c2ccoc2)n2ccnc2c1	1	-1	22	-3	1
CC(CC(=O)Nc1ccc2c(c1)c(=O)n(C)n2Cc1cccc(C(F)(F)F)c1)C(F)(F)F (stereo unspecified)	-3	6	126*	7	5
COc1ccc(NC(=O)Nc2ccc3c(c2)C(=O)N([C@H](C)CO)C[C@@H](C)[C@H](CN(C)Cc2ccncc2)OCCCC[C@H](C)O3)cc1	0	·	·	·	·
O=C(C[C@H]1CC[C@@H]2[C@H](COC[C@@H](O)CN2Cc2cccc(C(F)(F)F)c2)O1)NCCc1ccccc1	-6	·	·	·	·
COc1ccccc1-c1cccc2nccn12	0	2	128*	4	6
O=[N+]([O-])c1cccc(-c2ccc(/C=N/NC(=S)Nc3ccccc3)o2)c1	·	-9	1	-4	34*
CC(C)(C)c1ccc(C(=O)/C=C2\NC(=O)CS2)cc1	·	9	2	3	48*
CCCN(C)C[C@H]1OCCCC[C@H](C)Oc2ccc(N(C)C)cc2C(=O)N([C@H](C)CO)C[C@H]1C	-38	·	·	·	·
CCc1cc(=O)oc2c(CN3CCCC3)c(O)c(Cl)cc12	·	-2	+	10	26
COc1ccc(C2=NN(C(=O)c3cccs3)C(c3ccccc3OC)C2)cc1OC (stereo unspecified)	1	2	3	27	34*
Cc1nn2c(-c3ccccc3)ccnc2c1-c1ccccc1	·	-8	-3	2	0
COc1ccc2c3c(n(C)c2c1)[C@@H](CO)N(C(C)=O)CC31CCN(C(=O)C2CCOCC2)CC1	-8	·	·	·	·
CSc1ccc(/C=N/n2c(C)cc(C)cc2=O)cc1	·	-6	0	2	33*
CS(=O)(=O)c1nc(-c2ccc(F)cc2)cc(C(F)(F)F)n1	1	4	14	5	7
NC(=O)c1cc2ccc(O)cc2oc1=Nc1ccccc1	·	-4	+	-10	16
CCCC1(C)Nc2ccccc2-c2nc3ccccc3n21 (stereo unspecified)	·	4	179*	-15	21
Cn1cccc1/C=N/NC(=O)c1ccncc1	-3	-2	1	-1	35*
Nc1nc(N)c2cc(Sc3ccc4ccccc4c3)ccc2n1	1	-2	9	-13	6
O=S(=O)(Nc1ccc(O)cc1)c1cccc2cccnc12	11*	-7	3	3	0
CCOC(=O)C1Nc2ccccc2C2c3ccccc3CC12 (stereo unspecified)	·	-21	33*	33	11
CC(Oc1ccc2c(-c3ccccc3)cc(=O)oc2c1)C(=O)NCC1CCC(C(=O)O)CC1 (stereo unspecified)	2	1	-1	3	21
Cc1cc(N2C(=O)C(O)=C(C(=O)c3cc4ccccc4o3)C2c2ccc([N+](=O)[O-])cc2)no1 (stereo unspecified)	1	2	1	6	8
C[C@@H]1CN([C@H](C)CO)C(=O)c2cc(NC(=O)Nc3ccc(F)cc3)ccc2O[C@@H]1CN(C)Cc1ccncc1	1	·	·	·	·
SMILES	TcdB GH inh	PrPC TRFRET	FBA Mtb inh	Y pestis TopoI	GDH-TPI counter
N#CC(C#N)=C1CCCc2sccc21	1	-6	10	3	33*
CO[C@@H]1CN(C)C(=O)c2ccc(NS(C)(=O)=O)cc2OC[C@H](C)N(C(=O)C2CCCCC2)C[C@@H]1C	0	·	·	·	·
COc1ccc(NC(=O)Nc2ccc3c(c2)C(=O)N([C@@H](C)CO)C[C@@H](C)[C@H](CN(C)C(=O)C2CCCCC2)OCCCC[C@@H](C)O3)cc1	-3	·	·	·	·
CCc1cc2c(=O)c(Oc3ccccc3)c(C)oc2cc1O	·	6	186*	0	18
CCCCNC(=O)c1cc2c(=O)n3cccc(C)c3nc2n(CCN2CCOCC2)c1=N	·	-21	137*	-1	14
Oc1cccc(/C=N/NC(=S)Nc2cccnc2)c1O	·	0	-2	-2	19
COc1ccc2c(c1)CC/C(=C\c1ccc(OC)c(Cn3nc(C)cc3C)c1)C2=O	·	0	-2	-3	27
